Experimental data reported in PubChem BioAssay (NCI).
Compounds without any hit were thinned out: in the full panel of roughly 83,000, 20% have a hit.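 Results are percent growth after 48 hours of single-concentration exposure. 100 means growth as in untreated cells, lower positive values show inhibition; negative values down to -100 show cell death.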 Values without a mark were called inactive. Calls of active or inactive are those of the source. Rule for the calls: active = growth percent below 10; inactive = the rest.

Experiments:
Assay in all cases: NCI-60 one-dose screen, 48 h (100 = growth as untreated, 0 = no growth, -100 = all killed)
Details in all cases: 10 µM unless noted
NCI-H23 lung = tested on: NCI-H23 lung
NCI-H226 lung = tested on: NCI-H226 lung
NCI-H322M lung = tested on: NCI-H322M lung
HOP-62 NSCLC = tested on: HOP-62 NSCLC
NCI-H460 lung = tested on: NCI-H460 lung
HOP-92 NSCLC = tested on: HOP-92 NSCLC
NCI-H522 lung = tested on: NCI-H522 lung
A549/ATCC NSCLC = tested on: A549/ATCC NSCLC
786-0 renal = tested on: 786-0 renal
COLO 205 colon = tested on: COLO 205 colon
DU-145 prostate = tested on: DU-145 prostate
K-562 leukemia = tested on: K-562 leukemia
MALME-3M melanoma = tested on: MALME-3M melanoma
MDA-MB-231 breast = tested on: MDA-MB-231 breast
RXF 393 renal = tested on: RXF 393 renal
SF-268 CNS = tested on: SF-268 CNS
SF-295 CNS = tested on: SF-295 CNS
SF-539 CNS = tested on: SF-539 CNS
UACC-257 melanoma = tested on: UACC-257 melanoma
M14 melanoma = tested on: M14 melanoma

SMILES	growth (NCI-H23 lung)	growth (NCI-H226 lung)	growth (NCI-H322M lung)	growth (HOP-62 NSCLC)	growth (NCI-H460 lung)	growth (HOP-92 NSCLC)	growth (NCI-H522 lung)	growth (A549/ATCC NSCLC)	growth (786-0 renal)	growth (COLO 205 colon)	growth (DU-145 prostate)	growth (K-562 leukemia)	growth (MALME-3M melanoma)	growth (MDA-MB-231 breast)	growth (RXF 393 renal)	growth (SF-268 CNS)	growth (SF-295 CNS)	growth (SF-539 CNS)	growth (UACC-257 melanoma)	growth (M14 melanoma)
O=C(O)COc1ccc(Cl)cc1C1CCCCC1	102%	92.8%	101%	106%	96.3%	111%	99%	93.2%	106%	119%	110%	91.8%	104%	98.5%	102%	102%	109%	107%	114%	102%
CSc1nc(NCc2ccccc2)c(C#N)c(-c2cccc([N+](=O)[O-])c2)n1	93.7%	94.5%	95.7%	89.2%	97%	77.7%	85.4%	88.4%	96.6%	110%	103%	90.7%	113%	82.7%	102%	94.3%	98.9%	104%	109%	98%
Cn1nc(N)c2cc([C@@H]3Nc4ccc5[nH]ncc5c4[C@H]4C5CCC(C5)[C@@H]34)ccc21 (stereo not given in full)	26.9%	30.6%	48.9%	46.9%	2.68% (active)	105%	17.9%	28.5%	34.7%	2.47% (active)	18.8%	9.76% (active)	52.7%	48.5%	-11.1% (active)	42.5%	9.61% (active)	-15.5% (active)	77.4%	3.16% (active)
CC1=C[C@H]2c3c(c(O)c(O)c4oc(-c5ccccc5)cc(=O)c34)[C@H](c3cc(O)c(O)c4oc(-c5ccccc5)cc(=O)c34)[C@H]2C(C)(C)C1	-14.4% (active)	-3.14% (active)	6.91% (active)	-2.06% (active)	-31.8% (active)	-10% (active)	-12.7% (active)	2.87% (active)	-22.8% (active)	4.64% (active)	9.89% (active)	2.82% (active)	-12.8% (active)	5.31% (active)	-26.6% (active)	5.26% (active)	-18.2% (active)	-10.5% (active)	12.8%	-28.1% (active)
C#CCOc1ccc2ncnc(N3CCC(NC(=O)CCl)CC3)c2c1	71.6% [8.25 µM]	2.28% [8.25 µM] (active)	88.1% [8.25 µM]	68.2% [8.25 µM]	81.5% [8.25 µM]	56.8% [8.25 µM]	55.6% [8.25 µM]	75.7% [8.25 µM]	45.8% [8.25 µM]	82.5% [8.25 µM]	72.8% [8.25 µM]	81.5% [8.25 µM]	83.9% [8.25 µM]	96.1% [8.25 µM]	16% [8.25 µM]	49.1% [8.25 µM]	109% [8.25 µM]	74.6% [8.25 µM]	79.7% [8.25 µM]	72.8% [8.25 µM]
COc1ccc(-c2cc(NC(=O)Nc3ccc4ncsc4c3)no2)cc1	100%	101%	107%	111%	99.9%	105%	88.3%	103%	99.1%	125%	108%	101%	112%	103%	129%	105%	89.1%	102%	115%	106%
C=C(C)[C@@H]1CC[C@]2(C(=O)OC)CC[C@]3(C)[C@H](CC[C@@H]4[C@@]5(C)C/C(=C/c6ccc(OC)cc6)C(=O)C(C)(C)[C@@H]5CC[C@]43C)[C@@H]12	84.8%	97.2%	106%	99.9%	101%	77.9%	78.8%	89.5%	92.2%	94.4%	91.1%	3.32% (active)	99.7%	108%	66.9%	90.7%	99.9%	90.3%	104%	91%
